Assay results: PubChem BioAssay (NCATS)
Records with an inconclusive call do not appear. Activity calls are given as the source filed them. Unless noted, the call rests on the fitted dose curve; in most records, active means well fitted curve in the direction sought with a large enough effect; inconclusive means small, poorly fitted or top-dose-only effect, or another doubt; inactive means no such curve, though single readings can be large; an effect the other way counts as inactive or inconclusive.

What was measured:
[1] = Primary qHTS for inhibitors of nuclear receptor binding SET domain protein 2 (NSD2) in an RCH-ACV wild type WT cells (2C) (AID 1645877); further: nearly all actives have a fitted effect of over 70% in size; further: potency means the concentration at half of the fitted maximal effect; on activity change, negative = cell killing: on the % scale 0 is the no-effect control and ±100 the full control effect
[2] = target: Glutathione peroxidase 1 (Homo sapiens) (UniProt P07203); assay: Primary qHTS Assay for Inhibitors of Recombinant Selenoprotein Glutathione Peroxidase 1 (GPX1) (AID 1845191); further: nearly all actives have a fitted effect of over 65% in size
How it was run: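 GPX1 10 nM, GR 100 nM, GSH 1 mM, NADPH 0.5 mM, CHP 0.5 mM (final). 30-min cpd preincubation, RT. Ex340/Em450 read t=0, t=15 min.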

[3] = Primary fluorescence-based thiol-reactive (MSTI) qHTS assay for identification of artifact compounds. (AID 1845221); further: nearly all actives have a fitted effect of over 65% in size; further: potency means the concentration at half of the fitted maximal effect;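 on activity change, negative = thiol reactive: thiol-reactive compounds lower the probe fluorescence signal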
How it was run: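 A multi-concentration qHTS design tested compounds against 4 uM MSTI, pH 7.4 phosphate-buffered saline. Plates were protected from light for 1 h at room temperature before imaging fluorescence.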

KB-3-1 = assay: Cytotoxic Profiling of Annotated Libraries Using Quantitative High-Throughput Screening (AID 1296008); details: Five cell lines viability, CellTiter-Glo ATP luminescence, 48-72 h; max response: stronger effect = lower value; further: nearly all actives have a fitted effect of over 60% in size; further: potency means the concentration at half of the fitted maximal effect; on max response: on the % scale 0 is the no-effect control and ±100 the full control effect
How it was run: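 Compounds were pin-transferred onto cells and incubated 48 or 72 hr at 37 degree Celsius, 95% humidity. CellTiter-Glo was added, plates sat 10 min at room temperature, then ATP-coupled luminescence was imaged as the viability read-out.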

CAOV3 = assay: Primary qHTS to identify gynecologic anti-cancer compounds using libraries of approved drugs and bioactive compounds (AID 1345084); details: Gynecologic cancer cell panel viability, ATPlite luminescence, 48 h; series mostly up to 57.5 µM; further: nearly all actives have a fitted effect of over 55% in size; further: potency means the concentration at half of the fitted maximal effect; on activity change, negative = cytotoxicity: on the % scale 0 is the no-effect control and ±100 the full control effect
How it was run: (§1)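 ATP-based viability (ATPlite), 1,000 cells/well, 16 h pre-incubation, 48 h compound at 37 C, 5% CO2, 15 min RT before read.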

HeLa = assay: as above; details: Gynecologic cancer cell panel viability, ATPlite luminescence, 48 h; series mostly up to 57.5 µM
How it was run: as §1

SKOV3 = assay: as above; details: Gynecologic cancer cell panel viability, ATPlite luminescence, 48 h; series mostly up to 57.5 µM
How it was run: as §1

[4] = system: Zika virus NS2B-NS3 protease (unlinked complex); assay: Primary screen GU Rhodamine qHTS for Zika virus inhibitors: Unlinked NS2B-NS3 protease assay (AID 1347159); further: nearly all actives have a fitted effect of over 60% in size; further: potency means the concentration at half of the fitted maximal effect; on activity change, negative = inhibition: on the % scale 0 is the no-effect control and ±100 the full control effect
How it was run: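 In dose–response format, inhibition of unlinked protease (25 nM) was measured with 1.5 microM bis-peptide Rhodamine110 substrate. Aprotinin served as the intraplate control.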

JEG-3 = assay: Primary qHTS to identify gynecologic anti-cancer compounds using libraries of approved drugs and bioactive compounds (AID 1345084); details: Gynecologic cancer cell panel viability, ATPlite luminescence, 48 h; series mostly up to 57.5 µM; further: nearly all actives have a fitted effect of over 55% in size; further: potency means the concentration at half of the fitted maximal effect
How it was run: as §1

[5] = target: Cytochrome P450 2D6 (Homo sapiens) (UniProt P10635); assay: Cytochrome P450 family 2 subfamily D member 6 (CYP2D6) small molecule antagonists: luciferase biochemical (cell-free) qHTS assay (AID 1645840; active means well fitted curve in the direction sought with a large enough effect in the repeat runs; an effect the other way counts as inactive or inconclusive; further: nearly all actives have a fitted effect of over 55% in size; further: potency means the concentration at half of the fitted maximal effect)
How it was run: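 P450-Glo CYP2D6 system: proluciferin substrate converted by enzyme to luciferin, read by luminescence proportional to activity. Enzyme-substrate mix with compound 10 min at room temperature, then NADPH regeneration 1 h before detection reagent.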

[6] = target: Catechol O-methyltransferase (Homo sapiens) (UniProt P21964); assay: Confirmatory Screen for Target Class Profiling of Small Molecule Inhibitors of Methyltransferases (AID 1745852); details: MTase-Glo luminescence, SAH detection, recombinant enzyme; measured here: COMT max response; stronger effect = lower value
[7] = target: Guanidinoacetate N-methyltransferase (Homo sapiens) (UniProt Q14353); assay: as above; details: activity change, negative = inhibition: at 57.3 µM (top of the series) unless noted
[8] = target: Nicotinamide N-methyltransferase (Homo sapiens) (UniProt P40261); assay: as above; details: MTase-Glo luminescence, SAH detection, recombinant enzyme; measured here: NNMT max response; stronger effect = lower value
[9] = target: Phenylethanolamine N-methyltransferase (Homo sapiens) (UniProt P11086); assay: as above; details: MTase-Glo luminescence, SAH detection, recombinant enzyme; measured here: PNMT max response; stronger effect = lower value
[10] = qHTS drug screen for cell cycle checkpoint inhibitors in PARPi-resistant BRCA-mutant ovarian cancer cell lines. (AID 1963452; calls by dose curve; further: potency means the concentration at half of the fitted maximal effect); details: PEO1/OlaR viability, CellTiter-Glo luminescence, 96 h; for Z-AUC: stronger effect = lower value
How it was run: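 PEO1, PEO4 and PEO1/OlaR ovarian cancer cells, 600 per well, exposed 96 h at 37C to a dilution series. Viability read by CellTiter-Glo luminescence, normalized to DMSO and empty wells; activity summarized as Z-AUC.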

Glutathione peroxidase 1 (Homo sapiens), sequence (P07203 whole entry, looked up): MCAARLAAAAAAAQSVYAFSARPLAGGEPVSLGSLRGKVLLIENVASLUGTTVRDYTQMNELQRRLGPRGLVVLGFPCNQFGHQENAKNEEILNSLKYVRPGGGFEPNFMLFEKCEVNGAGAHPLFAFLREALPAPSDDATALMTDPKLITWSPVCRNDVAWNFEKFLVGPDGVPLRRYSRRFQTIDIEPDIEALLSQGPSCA
Cytochrome P450 2D6 (Homo sapiens), sequence (P10635 whole entry, looked up): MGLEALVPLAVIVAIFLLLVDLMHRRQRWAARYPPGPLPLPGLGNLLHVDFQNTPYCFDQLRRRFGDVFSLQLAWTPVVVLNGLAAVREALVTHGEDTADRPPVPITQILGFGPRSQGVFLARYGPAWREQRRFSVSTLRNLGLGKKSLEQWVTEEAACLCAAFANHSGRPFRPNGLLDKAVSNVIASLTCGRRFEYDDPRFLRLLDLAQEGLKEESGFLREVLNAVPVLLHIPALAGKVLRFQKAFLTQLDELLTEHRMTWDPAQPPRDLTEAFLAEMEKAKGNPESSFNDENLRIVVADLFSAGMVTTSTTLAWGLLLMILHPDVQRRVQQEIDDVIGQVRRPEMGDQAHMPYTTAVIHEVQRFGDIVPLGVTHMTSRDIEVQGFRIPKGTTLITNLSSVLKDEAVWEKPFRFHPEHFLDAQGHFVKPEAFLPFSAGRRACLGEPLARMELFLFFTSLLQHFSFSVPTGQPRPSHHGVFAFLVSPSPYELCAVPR
Phenylethanolamine N-methyltransferase (Homo sapiens), sequence (P11086 whole entry, looked up): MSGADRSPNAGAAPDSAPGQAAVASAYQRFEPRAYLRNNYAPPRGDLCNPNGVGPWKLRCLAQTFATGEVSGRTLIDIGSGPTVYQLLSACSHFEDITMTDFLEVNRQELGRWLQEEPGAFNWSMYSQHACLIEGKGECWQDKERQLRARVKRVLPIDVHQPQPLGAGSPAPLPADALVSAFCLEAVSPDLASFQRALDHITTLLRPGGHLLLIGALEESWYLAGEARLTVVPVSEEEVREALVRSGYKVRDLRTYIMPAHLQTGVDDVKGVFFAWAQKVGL
Nicotinamide N-methyltransferase (Homo sapiens), sequence (P40261 whole entry, looked up): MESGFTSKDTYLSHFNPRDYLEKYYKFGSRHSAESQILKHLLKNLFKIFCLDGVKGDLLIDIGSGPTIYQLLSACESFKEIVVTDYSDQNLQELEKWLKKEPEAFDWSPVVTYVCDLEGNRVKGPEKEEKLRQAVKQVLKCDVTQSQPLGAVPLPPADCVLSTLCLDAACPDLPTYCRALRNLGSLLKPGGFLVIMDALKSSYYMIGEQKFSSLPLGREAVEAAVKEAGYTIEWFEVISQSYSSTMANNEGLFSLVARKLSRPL
Catechol O-methyltransferase (Homo sapiens), sequence (P21964 whole entry, looked up): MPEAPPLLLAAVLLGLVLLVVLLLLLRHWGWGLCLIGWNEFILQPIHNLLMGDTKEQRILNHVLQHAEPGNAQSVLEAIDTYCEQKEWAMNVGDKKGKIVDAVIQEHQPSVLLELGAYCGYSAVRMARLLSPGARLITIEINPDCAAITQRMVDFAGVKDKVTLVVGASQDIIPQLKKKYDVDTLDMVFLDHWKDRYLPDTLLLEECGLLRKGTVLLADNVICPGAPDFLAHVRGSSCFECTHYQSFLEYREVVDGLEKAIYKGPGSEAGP

CO[C@H]1[C@@H](O)[C@@H](C)O[C@@H](O[C@@H]2C=C3C(OC(C)=O)CC4(O)C(CC[C@]5(C)[C@@H](C6=CC(=O)OC6)CC[C@]45O)[C@@]3(C)CC2)[C@@H]1O (some centres undefined)
inactive: Potency [2] | Potency [3]
active: Potency [1] 0.0858 µM | Potency (KB-3-1) 0.385 µM | Potency (CAOV3) 0.501 µM | Potency (HeLa) 0.501 µM | Potency (SKOV3) 0.282 µM

C=CCN1CCC2(C)c3cc(O)ccc3C[C@H]1[C@H]2C
inactive: Potency [4] | Potency [1] | Potency [3] | max response (KB-3-1) 1.41% | Potency (CAOV3) | Potency (JEG-3) | Potency (SKOV3)

COC1CC(O[C@H]2CC[C@]3(C)C4CC[C@]5(C)[C@@H](C6=CC(=O)OC6)[C@@H](OC(C)=O)C[C@]5(O)C4CC[C@@H]3C2)OC(C)C1O (some centres undefined)
inactive: Potency [4] | Potency [3]
active: Potency [1] 0.448 µM | Potency (KB-3-1) 0.563 µM | Potency (CAOV3) 1.26 µM | Potency (SKOV3) 0.794 µM

CN(C)c1cc2c(cc1Sc1nc3c(N)nccc3n1CCNCC(C)(C)C)OCO2
-4.13%: activity change, negative = inhibition [7]
-0.0762%: activity [9]
-1.43: Z-AUC ([10]; measured here: PEO1 parental Z-AUC)
-1: Z-AUC ([10]; measured here: PEO4 Z-AUC)
active: Potency [5] 0.952 µM | Potency [10] 1.55 µM | Potency (KB-3-1) 0.731 µM | Potency (CAOV3) 1.12 µM | Potency (JEG-3) 11.2 µM | Potency (SKOV3) 5.62 µM
-13.6%: activity [6]
-41.4%: activity [8]
inactive: Potency [4] | Potency [2] | Potency (HeLa)

CO[C@H]1C[C@H](O[C@H]2CC[C@@]3(C)C(=CCC4C3CC[C@]3(C)[C@@H](C5=CC(=O)OC5)CC[C@]43O)C2)O[C@@H](C)[C@@H]1O[C@@H]1O[C@H](CO[C@@H]2O[C@H](CO)[C@@H](O)[C@H](O)[C@H]2O)[C@@H](O)[C@H](O)[C@H]1O (some centres undefined)
inactive: Potency [4] | activity change, negative = cell killing [1] -4.53% [at 9.23 µM] | Potency [2] | activity change, negative = thiol reactive [3] 94.1% [at 11.5 µM] | max response (KB-3-1) 4.69% | activity change, negative = cytotoxicity (CAOV3) 17.9% [at 11.6 µM] | activity change, negative = cytotoxicity (JEG-3) 16.2% [at 11.6 µM]

CNc1ccc2oc(C[C@H]3O[C@@]4(CC[C@H]3C)O[C@H](C(C)C(=O)c3ccc[nH]3)[C@H](C)C[C@H]4C)nc2c1C(=O)O (some centres undefined)
active: Potency [4] 11.2 µM | Potency [1] 14.5 µM | Potency (KB-3-1) 2.31 µM | Potency (CAOV3) 22.4 µM
inactive: Potency [5]

CC(=O)OC[C@]12C[C@H](O)C(C)=C[C@H]1O[C@@H]1[C@H](O)[C@@H](O)[C@@]2(C)[C@]12CO2
inactive: Potency [4] | Potency [2] | Potency [3]
active: Potency [1] 0.713 µM | Potency (KB-3-1) 2.27 µM | Potency (CAOV3) 3.98 µM | Potency (SKOV3) 3.98 µM

O=C(OC[C@H]1O[C@@H](Oc2ccc(O)cc2CO)[C@H](O)[C@@H](O)[C@@H]1O)c1ccccc1
active: Potency [3] 3.67 µM
inactive: Potency [2] | max response (KB-3-1) 4.17% | Potency (CAOV3) | Potency (HeLa) | Potency (JEG-3)

C[C@H](CCC(=O)O)C[C@H](C)C[C@H](C)C(=O)/C=C(\O)[C@H](C)C[C@H](C)C/C=C/[C@@H](C)[C@@H](O)[C@@H](C)[C@@H](O)C[C@@H]1CC[C@@](C)([C@H]2CC[C@@](C)([C@@H](C)O)O2)O1
inactive: Potency [2] | Potency [3] | Potency (CAOV3) | Potency (HeLa) | Potency (JEG-3)
active: Potency [1] 4.47 µM | Potency (KB-3-1) 8.93 µM

COC1CC(O[C@H]2CC[C@@]3(C)C(CCC4C3CC[C@]3(C)[C@@H](C5=CC(=O)OC5)CC[C@]43O)C2)OC(C)C1O (some centres undefined)
active: Potency (KB-3-1) 0.159 µM | Potency (CAOV3) 0.178 µM | Potency (HeLa) 0.141 µM | Potency (SKOV3) 0.126 µM
inactive: Potency [4] | Potency [2] | Potency [3]

CC[C@H]1C2CC3[C@@H]4N(C)c5ccccc5[C@]45C[C@@H]([C@H]2[C@H]5O)N3[C@@H]1O
inactive: Potency [4] | Potency [2] | max response (KB-3-1) 0.117% | Potency (CAOV3) | Potency (HeLa) | Potency (JEG-3) | Potency (SKOV3)

CC[C@H]1C[C@@H]2CC[C@@H](O2)[C@@H](C)C(=O)O[C@H](CC)C[C@H]2CC[C@H](O2)[C@H](C)C(=O)O[C@@H](C)C[C@@H]2CC[C@@H](O2)[C@@H](C)C(=O)O[C@H](CC)C[C@H]2CC[C@H](O2)[C@H](C)C(=O)O1
inactive: Potency [4] | Potency [2] | Potency (JEG-3)
active: Potency [1] 0.0136 µM | Potency (KB-3-1) 0.0153 µM | Potency (CAOV3) 0.398 µM | Potency (HeLa) 0.562 µM | Potency (SKOV3) 0.251 µM

COC1CC(O[C@H]2CC[C@]3(C)C4CC[C@]5(C)[C@@H](C6=CC(=O)OC6)[C@@H](OC(C)=O)C[C@]5(O)C4CC[C@@H]3C2)OC(C)C1O[C@@H]1O[C@H](CO)[C@@H](O)[C@H](O)[C@H]1O (some centres undefined)
active: Potency [1] 0.483 µM | Potency [3] 6.3 µM | Potency (KB-3-1) 0.862 µM | Potency (CAOV3) 1.12 µM | Potency (SKOV3) 0.891 µM
